Source: PubChem (NMMLSC)
This is a sample that favours compounds with a hit; in the whole collection about 2.5% have one here.
MEKK2 mut-MEK5: signal of MEK5 binding to mutant human MEKK2 PB1 domain; bead flow cytometry, Alexa488-MEK5 binding to MEKK2 mutant; percent response, % at 10 µM; 290,000 tested, 0.35% active; in the data active = percent response above about 24%, passing the limit was not always enough
MEKK3 PB1 HTS: raises or lowers MEK5 binding to the human MEKK3 PB1 domain | bead-based flow cytometry, Alexa488-MEK5 binding to MEKK3; actives lie on both sides; 0 = blocked by unlabeled MEK5, 100 = vehicle | 290,000 tested, 1.4% active | binding response (% of control), % at 10 µM;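 active = binding response more than 3 SD above or below the average of its plate-row segment, actives on both sides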;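 also: Alexa488 bead fluorescence after subtracting the streptavidin-only scavenger bead signal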
GRK2 inh: human GRK2 inhibition via aptamer displacement; P25098; bead flow cytometry, FAM-aptamer displacement from GRK2; inhibition of aptamer binding, % at 10 µM; 330,000 tested, 0.59% active;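 active = inhibition of aptamer binding above 40%, roughly 3 SD of noise, on plates passing a quality check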;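 also: median bead fluorescence of bound FAM aptamer so fluorescent compounds give negative values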
Target sequence (P25098 whole entry, looked up): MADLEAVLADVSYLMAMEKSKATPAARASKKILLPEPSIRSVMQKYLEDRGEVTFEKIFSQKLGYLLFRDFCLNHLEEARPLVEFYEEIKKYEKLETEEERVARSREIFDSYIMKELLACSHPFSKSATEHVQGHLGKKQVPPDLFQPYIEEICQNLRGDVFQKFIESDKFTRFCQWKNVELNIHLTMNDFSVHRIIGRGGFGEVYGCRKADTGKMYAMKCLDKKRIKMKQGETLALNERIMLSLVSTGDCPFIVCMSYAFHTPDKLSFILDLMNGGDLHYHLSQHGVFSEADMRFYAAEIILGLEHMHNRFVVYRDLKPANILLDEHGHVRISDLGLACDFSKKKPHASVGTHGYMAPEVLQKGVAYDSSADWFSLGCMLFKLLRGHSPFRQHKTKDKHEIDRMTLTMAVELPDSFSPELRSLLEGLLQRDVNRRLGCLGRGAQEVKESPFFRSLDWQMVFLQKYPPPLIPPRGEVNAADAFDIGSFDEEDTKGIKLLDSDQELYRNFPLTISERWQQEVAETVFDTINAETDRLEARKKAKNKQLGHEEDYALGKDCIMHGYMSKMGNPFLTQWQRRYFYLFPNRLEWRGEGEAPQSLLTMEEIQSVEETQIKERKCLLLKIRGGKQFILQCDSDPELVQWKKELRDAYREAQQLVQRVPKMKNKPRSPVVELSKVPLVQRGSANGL
MEKK2wt PB1 HTS: raises or lowers MEK5 binding to wildtype human MEKK2 PB1 domain | bead flow cytometry, Alexa488-MEK5 binding to MEKK2 WT; actives lie on both sides | 290,000 tested, 1.1% active | binding response (% of control), % at 10 µM | Q9Y2U5; in the data active = binding response below about 67% or above about 130%
MEKK2wt confirm: raises or lowers MEK5 binding to wildtype human MEKK2, retest | shares compounds with MEKK3 PB1 HTS | bead flow cytometry, Alexa488-MEK5 binding to MEKK2 WT; actives lie on both sides | binding response (% of control), % at 10 µM | 5,900 tested, 2.4% active | AID 1892; in the data active = binding response below about 16% or above about 210%; inactive = in between
MEKK2mut confirm: signal of MEK5 binding to mutant human MEKK2, retest. 5,900 tested, 2% active. shares compounds with MEKK3 PB1 HTS. percent response, % at 10 µM. bead flow cytometry, Alexa488-MEK5 binding to MEKK2 mutant; in the data active = percent response mostly above about 71%, no sharp cut-off; inactive = mostly below about 38%;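 also: higher means compound restores mutant binding toward wildtype level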
MEKK3 confirm: MEKK3-MEK5 PB1 inhibition, single concentration confirmation. shares compounds with MEKK3 PB1 HTS. bead flow cytometry, Alexa488-MEK5 binding to MEKK3; hits give low values. binding response (% of control), % at 10 µM. 5,900 tested, 1.8% active;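 active = binding response below 72% of control, or above a set upper limit, though filed actives all read lower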;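 also: lower values mean stronger disruption of MEK5 binding to MEKK3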
Of the large screens only hits and unclear results are named; the others gave an inactive call (follow-up assays come after a bar, where shown); [ ] = dose if it differs, or a comment.

Cc1ccc(NC(=O)CCNC(=O)c2ccccc2)cc1F	none
COc1cc(NC(=O)c2cc(C)nc3ccccc23)cc(OC)c1OC	MEKK3 PB1 HTS 142 | MEKK2wt confirm inactive | MEKK2mut confirm inactive | MEKK3 confirm inactive
COc1ccc(-c2nnc(-c3ccc(N(C)C)cc3)o2)cc1	none
CCCCNC(=S)Nc1ccc2nc(N3CCN(CC)CC3)cc(C)c2c1	MEKK2 mut-MEK5 27.0, MEKK2wt PB1 HTS 139.0 | MEKK2wt confirm inactive | MEKK2mut confirm inactive | MEKK3 confirm inactive
CC(C)CC1(C)N=C(c2ccccc2)C(=S)N1 (stereo not drawn)	none
COC(=O)C1=C(C)N(Cc2ccccc2)C(=NCc2ccccc2)N[C@H]1c1cccc(F)c1	MEKK2 mut-MEK5 35, MEKK2wt PB1 HTS 137 | MEKK2wt confirm inactive | MEKK2mut confirm inactive | MEKK3 confirm inactive
Cc1cccc(NC(=O)Cn2c([N+](=O)[O-])cnc2C)c1C	MEKK3 PB1 HTS 136 | MEKK2wt confirm inactive | MEKK2mut confirm inactive | MEKK3 confirm inactive
Cn1nnnc1NCc1cccc(Cl)c1Cl	none
CCCCNC(=O)[C@]1(C)CCC[C@@]2(C)C3CC[C@@]4(C)C[C@]3(CCC21)CC4=O (stereo partly drawn)	none (no result: MEKK2 mut-MEK5, MEKK3 PB1 HTS, MEKK2wt PB1 HTS)
CCn1c(SCC(N)=O)nc2cc(S(=O)(=O)N3CCOCC3)ccc21	none
COC(=O)C1=C(C)N(CC2CC2)C(=NCc2cccc(Cl)c2)N[C@H]1c1ccccc1	MEKK2 mut-MEK5 26 | MEKK2wt confirm inactive | MEKK2mut confirm inactive | MEKK3 confirm inactive
CC(=O)N1c2ccc(S(=O)(=O)N(C)CC(=O)NC3CCCC3)cc2CC1C (stereo not drawn)	none
COc1ccc(NC(=S)N(CCCOC(C)C)C2CCN(C(C)=O)CC2)cc1Cl	none
O=C(CCCc1c[nH]c2ccccc12)NCc1cccs1	none
O=C(Nc1cc(C(F)(F)F)ccc1-n1cncn1)c1ccc(F)cc1Cl	none (no result: MEKK2 mut-MEK5, MEKK3 PB1 HTS, MEKK2wt PB1 HTS)
Cc1ccc(/C=C/C(=O)Nc2cc(S(=O)(=O)N3CCOCC3)ccc2N2CCOCC2)cc1	none (no result: MEKK2 mut-MEK5, MEKK3 PB1 HTS, MEKK2wt PB1 HTS)
Cc1ccc(S(=O)(=O)N2CCC(C(=O)NCCCN3CCCC3=O)CC2)cc1	none (no result: MEKK2 mut-MEK5, MEKK3 PB1 HTS, MEKK2wt PB1 HTS)
CSc1ccc(CN(C)CC(=O)Nc2ccccc2Br)cc1	MEKK3 PB1 HTS 132 | MEKK2wt confirm inactive | MEKK2mut confirm inactive | MEKK3 confirm inactive
COc1ccc(NC(=O)c2cccc(N3C(=O)C4C5C=CC(C5)C4C3=O)c2)cc1Cl (stereo not drawn)	none
CCOCCCNC(=O)c1cc2c(-c3ccc(Cl)cc3)nn(C)c2s1	none
COc1ccc2ccccc2c1/C=N/NC(=S)Nc1cc(S(=O)(=O)N2CCOCC2)ccc1N1CCOCC1	MEKK3 PB1 HTS 133 | MEKK2wt confirm inactive | MEKK2mut confirm inactive | MEKK3 confirm inactive
CC(C)Oc1cccc(NC(=O)c2cnccc2C(F)(F)F)c1	none
CCCN(CC(=O)Nc1ccccc1C)C(=O)Cc1cccs1	none (no result: MEKK2 mut-MEK5, MEKK3 PB1 HTS, MEKK2wt PB1 HTS)
CC1Sc2ccc(S(=O)(=O)CCC(=O)NCc3cccs3)cc2NC1=O (stereo not drawn)	none
COC(=O)C1=C(C)Nc2c(c(=O)n(C)c(=O)n2C)C1c1ccc(Cl)cc1 (stereo not drawn)	none (no result: GRK2 inh)
Cc1cc2nc(-c3ccc(SCC(=O)Nc4ccc(S(=O)(=O)N5CCCC5)cc4)nc3)[nH]c2cc1C	MEKK3 PB1 HTS 132 | MEKK2wt confirm inactive | MEKK2mut confirm inactive | MEKK3 confirm inactive
CCOc1ccc(Nc2nc(Cl)nc(NCCO)n2)cc1	MEKK3 PB1 HTS 131 | MEKK2wt confirm inactive | MEKK2mut confirm inactive | MEKK3 confirm inactive
CCc1cc2cc(C)cc(C)c2nc1Cl	MEKK3 PB1 HTS 138 | MEKK2wt confirm inactive | MEKK2mut confirm inactive | MEKK3 confirm inactive
Cc1cc(C)c2c(NC(=S)Nc3ccccc3)n[nH]c2n1	none
CCN(CC)S(=O)(=O)c1ccc(N2CCOCC2)c(NC(=O)c2cc(=O)[nH]c3ccccc23)c1	MEKK3 PB1 HTS 69[inhibitor] | MEKK2wt confirm inactive | MEKK2mut confirm inactive | MEKK3 confirm inactive
C[C@]12c3[nH]c4cc(-c5ccco5)ccc4c3CCN1C(=O)[C@@H](CC(=O)NCC13CC4CC(CC(C4)C1)C3)C[C@@H]2C(=O)N1CCOCC1	none (no result: MEKK2 mut-MEK5, MEKK3 PB1 HTS, MEKK2wt PB1 HTS)
COc1ccc(-c2ccnc(-c3ccc(OCCCF)cc3)n2)cc1	none
O=C(Nc1ccccc1F)C1CC1c1ccccc1 (stereo not drawn)	none
O=C(Cc1c[nH]c2ccccc12)N1CCc2ccccc21	MEKK3 PB1 HTS 2.0[inhibitor], MEKK2wt PB1 HTS 1.0[inhibitor] | MEKK2wt confirm inactive | MEKK2mut confirm inactive | MEKK3 confirm inactive
CN1CCN(C(=O)C23CCC(C)(C(=O)C2Br)C3(C)C)CC1 (stereo not drawn)	MEKK3 PB1 HTS 135.0 | MEKK2wt confirm inactive | MEKK2mut confirm inactive | MEKK3 confirm inactive
Nc1c(Cl)ncnc1N/N=C/c1ccc(O)cc1	MEKK3 PB1 HTS 51[inhibitor], MEKK2wt PB1 HTS 53[inhibitor] | MEKK2wt confirm inactive | MEKK2mut confirm inactive | MEKK3 confirm inactive
Cc1c(N2C(=O)CS/C2=N\N=C\c2ccc(Cl)cc2)c(=O)n(-c2ccccc2)n1C	none
COC(=O)c1ccc(C2C(Oc3ccc(OC)cc3)C(=O)N2CCc2ccc(OC)c(OC)c2)cc1 (stereo not drawn)	MEKK3 PB1 HTS 157 | MEKK2wt confirm inactive | MEKK2mut confirm inactive | MEKK3 confirm inactive
CCN(CC)CCN1c2ccccc2Sc2ccccc21	none
CC(=O)c1c(C)[nH]c(C(=O)OCC(=O)Nc2ccc(Cl)c(S(=O)(=O)N(C)C)c2)c1C	MEKK3 PB1 HTS 38.0[inhibitor], MEKK2wt PB1 HTS 43.0[inhibitor] | MEKK2wt confirm inactive | MEKK2mut confirm inactive | MEKK3 confirm inactive
CCCCCN(C(=O)CCC(=O)OCC(=O)Nc1cccc(SC)c1)c1c(N)n(CCCC)c(=O)[nH]c1=O	none (no result: MEKK2 mut-MEK5, MEKK3 PB1 HTS, MEKK2wt PB1 HTS)
CCn1c2ccccc2c2nnc(SCC(=O)Nc3c(C)n(C)n(-c4ccccc4)c3=O)nc21	MEKK3 PB1 HTS 2.0[inhibitor], MEKK2wt PB1 HTS 2.0[inhibitor] | MEKK2wt confirm inactive | MEKK2mut confirm inactive | MEKK3 confirm inactive
COc1ccc(C(CCN2CCOCC2)c2c(OC)cc(OC)c3c(C)cc(=O)oc23)cc1 (stereo not drawn)	MEKK2wt PB1 HTS 151 (no result: GRK2 inh) | MEKK2wt confirm inactive | MEKK2mut confirm inactive | MEKK3 confirm inactive
CC(C)C(=O)Nc1cccc(-c2csc(-c3ccccc3)n2)c1	MEKK3 PB1 HTS 139 | MEKK2wt confirm inactive | MEKK2mut confirm inactive | MEKK3 confirm inactive
O=S(=O)(NC1=NCCCCC1)c1ccc(Cl)cc1Cl	none (no result: MEKK2 mut-MEK5, MEKK3 PB1 HTS, MEKK2wt PB1 HTS)
Cc1ccc(-n2c(C)cc(C(=O)COc3cccnc3[N+](=O)[O-])c2C)cc1	MEKK3 PB1 HTS 152 | MEKK2wt confirm inactive | MEKK2mut confirm inactive | MEKK3 confirm inactive
CCCN1C(=O)SC(CC(=O)Nc2ccc(Br)cc2)C1=O (stereo not drawn)	MEKK3 PB1 HTS 2.0[inhibitor], MEKK2wt PB1 HTS 3.0[inhibitor] | MEKK2wt confirm inactive | MEKK2mut confirm inactive | MEKK3 confirm inactive
CC(=O)c1ccc(N=C2C(=O)Nc3ccccc32)cc1	MEKK3 PB1 HTS 56[inhibitor], MEKK2wt PB1 HTS 20[inhibitor] | MEKK2wt confirm inactive | MEKK2mut confirm inactive | MEKK3 confirm inactive
Cc1ccc(CCN2CC(C(=O)NCCN3CCOCC3)CC2=O)cc1 (stereo not drawn)	none
